The test system of assay [1] is Zika virus NS2B-NS3 protease (linked construct). Briefly: Primary screen NINDS Rhodamine qHTS for Zika virus inhibitors (AID 1347160). Further: nearly all actives have a fitted effect of over 55% in size. Further: potency means the concentration at half of the fitted maximal effect. The procedure, abridged:
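Percent inhibition, normalized to uninhibited and enzyme-free controls, is fitted to a 4-parameter Hill equation. Fluorescence change comes from a 15-min cleavage of 1.5 microM bis-peptide Rhodamine110 substrate by 25 nM linked NS2B-NS3 at room temperature.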
On the technique in general: qHTS replaces the single test concentration by a dilution series.

Assay [2] in a line: OV-KATE Cancer Cell Toxicity qHTS against the NCATS CANVASS Library (AID 1347345). Further: potency means the concentration at half of the fitted maximal effect. In short, it runs like this: (§1)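 In this cytotoxicity screen, 1000 cells per well rested 4 hours, then received compound (11 concentrations) for a 72-hour incubation; an ATP-dependent luminescent signal (CellTiter-Glo) was the endpoint.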
Assay [3] in a line: HPAF-II Cancer Cell Toxicity qHTS against the NCATS CANVASS Library (AID 1347346). Further: nearly all actives have a fitted effect of over 55% in size. Further: potency means the concentration at half of the fitted maximal effect. The procedure, abridged:
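HPAF-II cells were seeded at 1000 cells/well, allowed to settle for 4 h at 37 degrees C, then exposed to compounds in an 11-point series for 72 h. Viability was read by CellTiter-Glo luminescence.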

Assay [4] is described as follows: OV-SAHO Cancer Cell Toxicity qHTS against the NCATS CANVASS Library (AID 1347348). Further: nearly all actives have a fitted effect of over 55% in size. Further: potency means the concentration at half of the fitted maximal effect. In short, it runs like this: as §1
The nature of assay [5]: Panc-1005 Cancer Cell Toxicity qHTS against the NCATS CANVASS Library (AID 1347349). Further: nearly all actives have a fitted effect of over 60% in size. Further: potency means the concentration at half of the fitted maximal effect. In short, it runs like this: as §1
The nature of assay [6]: COV-362 Cancer Cell Toxicity qHTS against the NCATS CANVASS Library (AID 1347352). Further: potency means the concentration at half of the fitted maximal effect. In short, it runs like this:
(§2)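 Cells were seeded at 1000 per well and allowed to settle 4 hours at 37 degrees C before pin transfer of compounds as an 11-point series. Viability was read by CellTiter-Glo luminescence after 72 hours' exposure.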

Assay [7] in a line: UWB1.289-WTBRCA1 Cancer Cell Toxicity qHTS against the NCATS CANVASS Library (AID 1347354). Further: potency means the concentration at half of the fitted maximal effect. The procedure, abridged:
as §2

Assay [8] is described as follows: HEK293 24hr Apoptosis Induction qHTS against the NCATS CANVASS Library (AID 1347359). The procedure, abridged: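 HEK293 cells (500/well, DMEM + 10% FBS) were exposed to compounds in an 11-point series for 24 hours at 37 degrees C, then caspase-3/7 activity was read by Caspase-Glo DEVD luciferase luminescence after 15 min.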
A short description of assay [9]: HEK293 12hr Apoptosis Induction qHTS against the NCATS CANVASS Library (AID 1347361). In short, it runs like this: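 Cells are seeded, dosed with an 11-point compound series and incubated 12 hours. Caspase-3/7 activity is detected by luminescent DEVD-substrate reagent after 15 minutes at room temperature.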
Assay [10] relates to NAD(P)H diaphorase (Clostridium kluyveri). Briefly: Diaphorse counterscreen qHTS: Assay Interference Panel against the NCATS CANVASS Library (AID 1347362). In short, it runs like this: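 Clostridium kluyveri diaphorase in PBS with 0.01% Tween-20 was preincubated 15 min at room temperature in the dark with compounds (11-point series). Resorufin fluorescence (ex 525/20, em 598/25) was read 5 min after adding resazurin/NADH.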
Background: Counterscreens check selectivity or assay interference.

Assay [11] deals with Luciferin 4-monooxygenase (Photinus pyralis) (UniProt P08659). Put plainly: Firefly luciferase counterscreen qHTS: Assay Interference Panel against the NCATS CANVASS Library (AID 1347363). Further: series mostly up to about 57 µM. In short, it runs like this: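 Purified P. pyralis luciferase was added to compounds (11-point series) preincubated 15 min at room temperature with substrate containing 0.013 mM D-luciferin and 0.013 mM ATP; luminescence was read after 5 min.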

Assay [12] has as its system Zika virus NS2B-NS3 protease. Put plainly: Primary screen GU AMC qHTS for Zika virus inhibitors (AID 1347154). Further: nearly all actives have a fitted effect of over 70% in size. The procedure, abridged:
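Unlinked Zika NS2B hydrophilic domain/NS3 protease domain noncovalent complex (25 nM final) in 10 mM Tris-HCl pH 8.0, 0.01% Tween 20, with AMC peptide substrate. Fluorescence (ex 340, em 450 nm) change over 15 min, room temperature; percent inhibition fitted to 4-parameter Hill equation.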

In assay [13] the target is Glucocorticoid receptor (Homo sapiens) (UniProt P04150). Put plainly: GR-GFP Redistribution (AID 450;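 active means compounds whose dose series gives a full or clear partial fitted curve of increased nuclear translocation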; further: potency means the concentration at half of the fitted maximal effect). As to conditions: U2OS GR-GFP nuclear translocation, laser cytometry, 2 h.
Assay [14] shares this target. Put plainly: GR-EFC Redistribution (AID 451; calls by dose curve; further: potency means the concentration at half of the fitted maximal effect). As to conditions: CHO-K1 GR-EFC translocation, beta-gal luminescence, 2 h. The procedure, abridged: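 CHO-K1 cells stably expressing nuclear-localized β-gal enzyme acceptor and GR fused C-terminally to the enzyme donor fragment; ligand-driven nuclear translocation restores β-gal by complementation. Compounds titrated up to 46 uM final, 2 h at 37 °C; luminescence read.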

Assay [15] addresses DNA dC->dU-editing enzyme APOBEC-3G (Homo sapiens) (UniProt Q9HC16). Put plainly: qHTS for inhibitors of Vif-A3G interactions: Validation (AID 588379). The procedure, abridged:
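HeLa cells stably expressing Vif and A3G-eYFP, 700 cells/well, incubated overnight at 37 deg C, then exposed to compound overnight at 37 deg C. Inhibition of Vif-mediated degradation read as increased yellow fluorescence (Ex 488/Em 500-530) by laser-scanning cytometry.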

Assay [16] has as its target Cytochrome P450 1A2 (Homo sapiens) (UniProt P05177). Briefly: p450-cyp1a2 (AID 410; calls by dose curve; further: potency means the concentration at half of the fitted maximal effect). The procedure, abridged:
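Human CYP1A2 (20nM) demethylated Luciferin-ME at its Km (100uM) in 100mM KPO4. After 10 min compound preincubation, NADPH regeneration ran the reaction 60 min at room temperature. Luciferin was read by luminescence, normalized to 57 uM furafylline.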

The target in assay [17] is 3',5'-cyclic-AMP phosphodiesterase 4B (Homo sapiens) (UniProt Q07343). Put plainly: qHTS Assay for Inhibitors of PDE-IV (AID 607; active means well fitted activation curve with a large enough effect in the main read-out, with a control signal flat, not every such curve was filed as active). The procedure, abridged:
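Live HEK293 cells with a modified cyclic nucleotide-gated (CNG) channel report intracellular cAMP via membrane-potential dye fluorescence (ex 535/em 590 nm). Endogenous PDE-IV was targeted. Compounds were tested at up to 22.9 uM final; RO 20-1724 100 uM served as control.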

For assay [18], the target named is Ubiquitin carboxyl-terminal hydrolase 1 (Homo sapiens) (UniProt O94782). Put plainly: Inhibitors of USP1/UAF1: Pilot qHTS (AID 504865).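 Further: rhodamine fluorescence freed from ubiquitin-rhodamine substrate followed over time; top concentration of the series differs between compounds; nearly all actives have a fitted effect of over 35% in size.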 In short, it runs like this:
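In 50mM HEPES pH 7.8 containing 0.5mM EDTA, 1mM TCEP, 0.1 mg/ml BSA and 0.01% Tween-20, 1nM USP1/UAF1 is exposed to compound for 15 min, then Ub-Rho (150nM final) is added and fluorescence is read over time.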

Assay [19] addresses Mitogen-activated protein kinase 10 (Mus musculus) (UniProt Q61831). Briefly: JNK3 AlphaScreen Assay (AID 530; active means well fitted curve in either direction with a large enough effect, not every such curve was filed as active;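 further: kinase came from lysate of stimulated human HepG2 cells; signal reports phosphorylation of biotinylated GST-cJun 1-79 at Ser73 with 10 µM ATP; series mostly up to about 57 µM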). In short, it runs like this: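 JNK3 came from HepG2 lysates pre-activated with IL-1beta and TNF-alpha and phosphorylated biotinylated GST-cJun (1-79) at 10 uM ATP, pH 7.6, room temperature. Compounds were titrated. AlphaScreen signal used anti-phospho-cJun (Ser73) antibody.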

Unmarked numbers belong to inactive results. Results filed as inconclusive are left out. Calls of active or inactive are those of the source. Unless noted, the call rests on the fitted dose curve; in most records, active means well fitted curve in the direction sought with a large enough effect; inconclusive means small, poorly fitted or top-dose-only effect, or another doubt; inactive means no such curve, though single readings can be large; an effect the other way counts as inactive or inconclusive. Bounds are passed on as bounds.

Sequence of DNA dC->dU-editing enzyme APOBEC-3G (Homo sapiens) (Q9HC16 whole entry, looked up): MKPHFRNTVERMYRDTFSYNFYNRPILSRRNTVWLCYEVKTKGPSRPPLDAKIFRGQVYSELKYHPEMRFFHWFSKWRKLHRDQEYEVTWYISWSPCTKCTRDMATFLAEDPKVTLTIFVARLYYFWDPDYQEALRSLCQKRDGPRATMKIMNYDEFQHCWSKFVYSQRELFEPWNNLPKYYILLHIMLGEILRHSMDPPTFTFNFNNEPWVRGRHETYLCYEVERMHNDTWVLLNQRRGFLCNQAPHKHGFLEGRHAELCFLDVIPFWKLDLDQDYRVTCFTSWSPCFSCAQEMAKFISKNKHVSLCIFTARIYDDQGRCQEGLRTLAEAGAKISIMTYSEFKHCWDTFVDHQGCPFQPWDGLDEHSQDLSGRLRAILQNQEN
Sequence of Glucocorticoid receptor (Homo sapiens) (P04150 whole entry, looked up, the tested form may be a part): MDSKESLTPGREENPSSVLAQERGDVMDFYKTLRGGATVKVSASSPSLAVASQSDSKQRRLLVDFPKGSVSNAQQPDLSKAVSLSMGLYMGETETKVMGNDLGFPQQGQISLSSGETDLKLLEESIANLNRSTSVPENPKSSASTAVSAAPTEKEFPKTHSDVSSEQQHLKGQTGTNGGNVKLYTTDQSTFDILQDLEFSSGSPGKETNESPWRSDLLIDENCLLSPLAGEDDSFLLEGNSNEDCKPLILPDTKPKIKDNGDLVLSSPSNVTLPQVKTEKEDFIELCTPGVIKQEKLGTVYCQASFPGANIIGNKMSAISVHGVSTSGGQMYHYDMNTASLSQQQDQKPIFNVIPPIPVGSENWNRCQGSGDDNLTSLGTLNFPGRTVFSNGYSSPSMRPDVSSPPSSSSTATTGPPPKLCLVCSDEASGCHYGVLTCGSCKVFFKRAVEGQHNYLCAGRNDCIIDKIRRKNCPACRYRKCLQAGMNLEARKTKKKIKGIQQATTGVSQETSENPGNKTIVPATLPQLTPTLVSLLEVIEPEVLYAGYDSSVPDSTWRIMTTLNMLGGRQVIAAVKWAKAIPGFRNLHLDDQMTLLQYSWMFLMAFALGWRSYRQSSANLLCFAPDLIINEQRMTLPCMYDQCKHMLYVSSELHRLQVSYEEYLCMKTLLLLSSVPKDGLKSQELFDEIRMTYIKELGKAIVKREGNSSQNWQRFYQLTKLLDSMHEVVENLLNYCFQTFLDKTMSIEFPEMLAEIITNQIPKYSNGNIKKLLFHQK
Sequence of Luciferin 4-monooxygenase (Photinus pyralis) (P08659 whole entry, looked up): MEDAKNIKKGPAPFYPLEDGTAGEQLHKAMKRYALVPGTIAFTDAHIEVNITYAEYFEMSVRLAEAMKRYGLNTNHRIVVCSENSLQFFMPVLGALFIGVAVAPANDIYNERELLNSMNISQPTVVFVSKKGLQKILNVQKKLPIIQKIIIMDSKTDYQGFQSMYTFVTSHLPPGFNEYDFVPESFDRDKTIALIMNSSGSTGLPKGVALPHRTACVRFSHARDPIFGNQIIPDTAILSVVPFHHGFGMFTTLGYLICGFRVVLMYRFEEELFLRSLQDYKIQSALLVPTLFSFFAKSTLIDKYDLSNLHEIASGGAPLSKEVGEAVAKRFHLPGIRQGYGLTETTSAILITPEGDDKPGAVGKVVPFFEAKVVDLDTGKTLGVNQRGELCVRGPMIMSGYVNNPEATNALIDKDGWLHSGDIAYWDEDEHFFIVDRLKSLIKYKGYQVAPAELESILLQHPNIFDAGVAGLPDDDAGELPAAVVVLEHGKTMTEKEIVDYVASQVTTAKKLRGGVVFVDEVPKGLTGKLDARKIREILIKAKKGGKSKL
Sequence of Cytochrome P450 1A2 (Homo sapiens) (P05177 whole entry, looked up): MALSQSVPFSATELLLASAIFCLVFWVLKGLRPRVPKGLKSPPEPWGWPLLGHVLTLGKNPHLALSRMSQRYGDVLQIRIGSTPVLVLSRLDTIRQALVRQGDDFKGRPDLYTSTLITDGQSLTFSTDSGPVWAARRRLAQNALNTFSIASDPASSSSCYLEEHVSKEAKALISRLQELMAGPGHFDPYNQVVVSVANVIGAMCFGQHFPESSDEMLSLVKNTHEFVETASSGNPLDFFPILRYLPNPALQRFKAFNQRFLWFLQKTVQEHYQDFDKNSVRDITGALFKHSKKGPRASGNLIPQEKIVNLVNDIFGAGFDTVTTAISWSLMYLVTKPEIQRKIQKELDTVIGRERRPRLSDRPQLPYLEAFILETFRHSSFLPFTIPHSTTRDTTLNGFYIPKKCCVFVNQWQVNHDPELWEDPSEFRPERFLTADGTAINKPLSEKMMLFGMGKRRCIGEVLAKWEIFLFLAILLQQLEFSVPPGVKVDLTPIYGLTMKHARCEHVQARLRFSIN
Sequence of 3',5'-cyclic-AMP phosphodiesterase 4B (Homo sapiens) (Q07343 whole entry, looked up): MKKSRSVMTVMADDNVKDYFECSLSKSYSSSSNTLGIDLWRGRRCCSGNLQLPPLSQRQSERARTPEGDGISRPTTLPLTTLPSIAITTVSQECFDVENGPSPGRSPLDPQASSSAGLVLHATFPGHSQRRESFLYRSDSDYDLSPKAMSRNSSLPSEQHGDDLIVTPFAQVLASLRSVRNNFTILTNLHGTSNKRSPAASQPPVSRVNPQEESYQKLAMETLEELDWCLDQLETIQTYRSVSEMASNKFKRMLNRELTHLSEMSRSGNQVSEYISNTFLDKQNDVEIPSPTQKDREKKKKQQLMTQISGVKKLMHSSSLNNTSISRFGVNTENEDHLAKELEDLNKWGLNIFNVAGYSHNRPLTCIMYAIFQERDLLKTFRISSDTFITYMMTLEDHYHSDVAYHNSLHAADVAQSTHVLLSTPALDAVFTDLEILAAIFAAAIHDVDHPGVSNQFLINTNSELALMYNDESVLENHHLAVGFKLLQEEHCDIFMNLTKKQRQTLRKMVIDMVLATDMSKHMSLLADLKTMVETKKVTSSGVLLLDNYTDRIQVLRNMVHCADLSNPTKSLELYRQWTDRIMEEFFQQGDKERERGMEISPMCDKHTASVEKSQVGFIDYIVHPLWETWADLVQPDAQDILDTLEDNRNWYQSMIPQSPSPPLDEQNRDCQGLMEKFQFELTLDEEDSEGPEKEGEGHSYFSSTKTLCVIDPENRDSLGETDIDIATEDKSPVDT
Sequence of Ubiquitin carboxyl-terminal hydrolase 1 (Homo sapiens) (O94782 whole entry, looked up): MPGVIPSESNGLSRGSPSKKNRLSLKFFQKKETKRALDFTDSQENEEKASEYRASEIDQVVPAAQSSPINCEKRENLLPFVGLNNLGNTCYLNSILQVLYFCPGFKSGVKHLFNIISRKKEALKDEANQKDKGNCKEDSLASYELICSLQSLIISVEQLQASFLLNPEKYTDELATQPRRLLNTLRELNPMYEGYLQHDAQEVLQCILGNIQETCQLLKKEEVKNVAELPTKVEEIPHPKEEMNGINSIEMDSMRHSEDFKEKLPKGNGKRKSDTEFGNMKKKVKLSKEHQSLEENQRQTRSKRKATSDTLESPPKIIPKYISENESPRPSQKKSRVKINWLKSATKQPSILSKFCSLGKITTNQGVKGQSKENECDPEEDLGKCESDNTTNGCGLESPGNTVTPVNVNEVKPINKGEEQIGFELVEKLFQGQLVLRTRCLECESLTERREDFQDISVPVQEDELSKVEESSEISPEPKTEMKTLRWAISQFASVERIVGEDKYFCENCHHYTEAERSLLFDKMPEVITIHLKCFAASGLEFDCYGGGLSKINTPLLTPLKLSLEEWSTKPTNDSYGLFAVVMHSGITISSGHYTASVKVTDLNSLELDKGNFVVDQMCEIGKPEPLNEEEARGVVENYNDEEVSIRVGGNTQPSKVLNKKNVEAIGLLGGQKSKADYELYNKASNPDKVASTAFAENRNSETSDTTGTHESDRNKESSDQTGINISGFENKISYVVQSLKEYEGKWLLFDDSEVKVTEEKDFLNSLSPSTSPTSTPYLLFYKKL

As to `COC(=O)C1=C2Nc3ccccc3[C@@]23CCN2CC(C(C)=O)C1C[C@H]23` (some centres not stated), the Potency in assay [1] is 55.3 µM (active); in [3] it was 9.43 µM (active). Besides, the Potency entry in assay [2], in [4], in assay [5], in [6], in assay [7] and in [8] was “inactive” throughout. Also, the Potency result in assay [9] was “inactive”. The compound was called inactive in assay [10] and in [11].

Regarding `CC(C)C[C@H]1C(=O)N2CCCC2[C@]2(O)O[C@](NC(=O)[C@@H]3C=C4c5cccc6[nH]cc(c56)CC4N(C)C3)(C(C)C)C(=O)N12` (some centres not stated), the Potency entry in assay [12] was “inactive”.

For `CO[C@@H](/C=C/CC/C=C/C(=O)O)[C@@H](O)[C@H](C)[C@@H](O)/C(C)=C/[C@H](C)C(=O)CCCC1CC(=O)NC(=O)C1`, the Potency entry in [1], in assay [2], in [3], in [4], in assay [5] and in assay [6] was “inactive” throughout. For the same compound, the Potency entry in assay [7], in [8] and in assay [9] was “inactive” in each case. For the same compound, the compound was called inactive in [10] and in assay [11].

On to `O=C(CCCN1CCC2(CC1)C(=O)N(Cc1cccc(F)c1)CN2c1ccccc1)c1ccc(F)cc1`, for which the Potency in assay [13] and in assay [14] was above 46 µM in each case. Further, the Potency entry in assay [15] and in assay [12] was “inactive” throughout.

Regarding `CC(C)[C@@]1(NC(=O)[C@H]2CC3c4cccc5[nH]cc(c45)C[C@H]3N(C)C2)O[C@@]2(O)C3CCCN3C(=O)[C@@H](Cc3ccccc3)N2C1=O` (some centres not stated), the Potency entry in [12] is “inactive”.

Consider `C[C@@H](N)Cn1ccc2cc(F)c(Cl)cc21`, for which the Potency in assay [16] is 0.0501 µM (active); in assay [13], above 46 µM; in [14], above 46 µM. Further, the Potency result in [17], in assay [18], in assay [15] and in [12] was “inactive” in each case.

As to `C[C@]12CC(O)C3[C@@H](CCC4C[C@@H](O)CC[C@@]43CO)[C@@]1(O)CCC2C1=CC(=O)OC1` (some centres not stated), the Potency in assay [1] was 62.1 µM (active). The Potency result in [2], in [3], in assay [4], in assay [5], in [6] and in [7] was “inactive” throughout. In addition, the Potency entry in assay [8] and in assay [9] was “inactive” in each case. Also, the call in [10] and in assay [11] was inactive.

With `CCC(=O)CCCCC[C@@H]1NC(=O)[C@H]2CCCCN2C(=O)[C@H]([C@@H](C)CC)NC(=O)[C@H](Cc2cn(OC)c3ccccc23)NC1=O`, the Potency was 13.9 µM (active) in assay [1]; 4.72 µM (active) in [2]; 0.841 µM (active) in assay [3]; 3.75 µM (active) in [4]; 0.668 µM (active) in assay [5]; 16.7 µM (active) in assay [6]. In addition, the Potency in assay [7] was 6.66 µM (active). Moreover, the Potency result in assay [8] and in assay [9] was “inactive” throughout. In addition, the compound was classed as inactive in assay [10] and in assay [11].

With `CNCCc1ccccc1`, the Potency entry in assay [1], in assay [2], in [3], in assay [4], in assay [5] and in assay [6] was “inactive” in each case. Besides, the Potency result in assay [7], in assay [8] and in assay [9] was “inactive” in each case. Further, the outcome in assay [10] and in assay [11] was inactive.

Regarding `C#CCN1C(C)=C(C(=O)CCO)[C@@H](c2cccc(-n3oo3)c2)C(C(=O)OC)=C1C`, in [14], the Potency is above 46 µM. Also, the result in [19] was inactive. In addition, the Potency entry in assay [15] and in assay [12] was “inactive” each time.

Source of the values: PubChem BioAssay (NCATS).
